Reference: PubChem BioAssay (Tox21)
Several values for one entry are separate records, joined by “and”; a condition that tells them apart may be missing. Equal entries are not always repeated. Inconclusive results are not listed. Activity calls are given as the source filed them. Unless noted, calls come from the whole dose curve; as a rule, active = well fitted curve in the direction sought with a large enough effect in the repeat runs; inconclusive = weak or mixed curves; inactive = no such curve, though single readings can be large; an effect the other way counts as inactive or inconclusive.

What was measured:
[1] = qHTS assay for small molecule agonists of the p53 signaling pathway (AID 651631; calls by dose curve; note: nearly all actives have a fitted effect of over 15% in size; note: potency is the fitted concentration of half-maximal effect)
Procedure, shortened: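 We treat p53RE-bla HCT-116 cells with compounds for 16 h at 37 °C, add LiveBLAzer B/G FRET substrate for 2 h at room temperature, and measure fluorescence intensity.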

[2] = qHTS assay for small molecules that induce genotoxicity in human embryonic kidney cells expressing luciferase-tagged ATAD5 (AID 651632); note: nearly all actives have a fitted effect of over 15% in size; note: potency is the fitted concentration of half-maximal effect
Procedure, shortened: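 Luminescence read-out: after 16 hr compound exposure at 37C, ATAD5-luciferase HEK293T cells received Amplite, 30 min RT, then CCD imaging. A rise in signal marks genotoxic stress.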

[3] = qHTS assay for small molecule agonists of the p53 signaling pathway - cell viability (AID 651633; calls by dose curve; note: nearly all actives have a fitted effect of over 30% in size; note: potency is the fitted concentration of half-maximal effect)
Procedure, shortened: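 p53RE-bla cells were treated with compound for 16 hours at 37 C. Cytotoxicity was then measured as CellTiter-Glo luminescence after 30 min at room temperature.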

[4] = qHTS assay for small molecules that induce genotoxicity in human embryonic kidney cells expressing luciferase-tagged ATAD5 - cell viability (AID 651634; calls by dose curve; note: nearly all actives have a fitted effect of over 25% in size; note: potency is the fitted concentration of half-maximal effect)
Procedure, shortened: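 HEK293T ATAD5-luc cells, 2,000/well; compound 15.5 hr, 37C/5% CO2; CellTiter-Fluor 30 min, 37C; fluorescence read.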

[5] = qHTS assay for small molecule disruptors of the mitochondrial membrane potential - cell viability (AID 720634; calls by dose curve;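 note: human HepG2 liver cancer cells; nearly all actives have a fitted effect of over 20% in size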)
Procedure, shortened: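 Luminescence from CellTiter-Glo (ATP content) gave viability in HepG2 cells, read in the same wells as the MMP dye assay after 1 hr compound exposure at 37 C.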

[6] = qHTS assay for small molecule disruptors of the mitochondrial membrane potential (AID 720635); note: potency is the fitted concentration of half-maximal effect
Procedure, shortened: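 HepG2 cells exposed to compound 1 hr at 37C, then Mito-MPS dye 30 min. Ratio read of aggregate (540/590 nm) versus monomer (490/535 nm) fluorescence.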

[7] = qHTS assay to test for compound auto fluorescence at 590 nm (red) in HepG2 cells (AID 720674)
Procedure, shortened: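 Seeding: 2,000 HepG2 cells/well, MEM/10% FBS, overnight 37 C. Dosing: compound vs DMSO. Incubation: 1 hr, 37 C, 5% CO2. Read: fluorescence 540 ex/590 em, Rose Bengal sodium as red reference.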

[8] = qHTS assay to test for compound auto fluorescence at 535 nm (green) in HepG2 cells (AID 720675)
[9] = qHTS assay to test for compound auto fluorescence at 460 nm (blue) in HEK293 cells (AID 720678)
Procedure, shortened: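 After cell attachment (4-5 hr, 37C), compounds were pinned onto HEK293 monolayers in 10% dialyzed FBS medium. The blue channel (405/460 nm) was read following overnight culture. Equivalency was calculated against triamterene.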

[10] = qHTS assay to test for compound auto fluorescence at 590 nm (red) in HEK293 cells (AID 720679)
Procedure, shortened: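 Plates of HEK293 cells (10% dialyzed FBS) are treated with 23 nL compound or DMSO vehicle after a 4-5 hr attachment period, incubated overnight at 37C, and read for red fluorescence at 540/590nm.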

[11] = qHTS assay to test for compound auto fluorescence at 460 nm (blue) in HEK293 cell free culture (AID 720681)
Procedure, shortened: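 Compounds were added to cell-free DMEM with 10% FBS and fluorescence read directly. The blue channel used 405 nm excitation and 460 nm emission, with triamterene as the reference fluorophore.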

[12] = qHTS assay to test for compound auto fluorescence at 535 nm (green) in HEK293 cell free culture (AID 720682)
Procedure, shortened: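 Green-channel intensity (Ex/Em 485/535 nm) was recorded from compound-treated wells containing only DMEM with 10% FBS. Fluorescein provided the equivalency standard.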

[13] = qHTS assay to test for compound auto fluorescence at 590 nm (red) in HEK293 cell free culture (AID 720683)
Procedure, shortened: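 Cell-free wells of DMEM with 10% FBS received compound, and intrinsic fluorescence was read at excitation/emission 540/590 nm. Values expressed as equivalence to Rose Bengal sodium.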

[14] = qHTS assay to test for compound auto fluorescence at 590 nm (red) in HepG2 cell free culture (AID 720684)
Procedure, shortened: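 Rose Bengal sodium served as the reference for red signal. Test compounds were dispensed into serum-containing MEM (10% FBS) without cells, and plates were read at 540/590 nm.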

[15] = qHTS assay to test for compound auto fluorescence at 460 nm (blue) in HepG2 cell free culture (AID 720685)
Procedure, shortened: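 Cell-free plates of MEM plus 10% FBS received 23 nL compound or DMSO vehicle; blue-channel (405/460 nm) intensity scored against triamterene as reference fluorophore.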

[16] = qHTS assay to test for compound auto fluorescence at 535 nm (green) in HepG2 cell free culture (AID 720686)
[17] = qHTS assay to test for compound auto fluorescence at 460 nm (blue) in HepG2 cells (AID 720687)
Procedure, shortened: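 HepG2 cells in MEM with 10% FBS, attached overnight at 37 C, were exposed to compound or DMSO for 1 hr at 37 C, 5% CO2. Blue fluorescence was read at 405/460 nm, with triamterene as reference fluorophore.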

[18] = biological target: Glucocorticoid receptor (Homo sapiens) (UniProt P04150); test: qHTS assay to identify small molecule agonists of the glucocorticoid receptor (GR) signaling pathway (AID 720691; active = well fitted activation curve with a large enough effect in the signal ratio in the repeat runs, not every such curve was filed as active; the % refers to the signal ratio); settings: GR-bla HeLa, beta-lactamase reporter ratio, 18 h; activation: at 62.4 µM (top of the series)
Sequence of Glucocorticoid receptor (Homo sapiens) (P04150 whole entry, looked up): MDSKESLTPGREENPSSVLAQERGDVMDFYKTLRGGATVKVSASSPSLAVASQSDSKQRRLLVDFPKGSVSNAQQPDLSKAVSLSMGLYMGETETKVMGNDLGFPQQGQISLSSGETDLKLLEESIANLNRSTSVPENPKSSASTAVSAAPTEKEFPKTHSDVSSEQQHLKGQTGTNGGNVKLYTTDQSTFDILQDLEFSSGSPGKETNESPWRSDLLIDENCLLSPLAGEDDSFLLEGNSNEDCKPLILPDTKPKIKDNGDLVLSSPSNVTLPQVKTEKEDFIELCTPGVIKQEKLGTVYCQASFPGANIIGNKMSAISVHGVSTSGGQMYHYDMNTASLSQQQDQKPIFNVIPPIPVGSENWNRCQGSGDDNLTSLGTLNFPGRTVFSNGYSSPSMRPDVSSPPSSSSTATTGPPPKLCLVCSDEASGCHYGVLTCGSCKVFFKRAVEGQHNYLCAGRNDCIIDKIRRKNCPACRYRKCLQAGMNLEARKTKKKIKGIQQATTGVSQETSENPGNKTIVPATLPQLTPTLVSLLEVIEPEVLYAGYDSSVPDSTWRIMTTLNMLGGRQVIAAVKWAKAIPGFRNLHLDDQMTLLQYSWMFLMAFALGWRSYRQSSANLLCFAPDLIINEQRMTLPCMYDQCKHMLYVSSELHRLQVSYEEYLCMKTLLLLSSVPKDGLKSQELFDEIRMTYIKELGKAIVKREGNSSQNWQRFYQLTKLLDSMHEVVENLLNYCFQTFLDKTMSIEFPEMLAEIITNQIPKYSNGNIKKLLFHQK
Procedure, shortened: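 HeLa GR-bla reporter line; cells pre-incubated 4 h, compound in DMSO 18 h at 37 C; LiveBLAzer B/G FRET substrate 2 h RT; fluorescence intensity read-out.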

[19] = qHTS assay to test for compound auto fluorescence at 535 nm (green) in HEK293 cells (AID 720680)
[20] = biological target: Glucocorticoid receptor (Homo sapiens) (UniProt P04150); test: qHTS assay to identify small molecule antagonists of the glucocorticoid receptor (GR) signaling pathway (AID 720692; active = well fitted inhibition curve with a large enough effect in the signal ratio in the repeat runs, not every such curve was filed as active; the % refers to the signal ratio)
Procedure, shortened: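 Read-out: beta-lactamase FRET substrate fluorescence, 2 h at room temperature, in HeLa cells stably carrying a GRE-driven bla reporter. Compounds were co-incubated with 5 nM dexamethasone agonist (final) for 18 h at 37 C.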

Measured: Potency

CC/C=C\C/C=C\C/C=C\C/C=C\C/C=C\CCCC(=O)O
not listed: [19] | [20]
inactive: all other assays above

CS(=O)(=O)c1ccc([C@@H](O)[C@@H](COC(=O)CN)NC(=O)C(Cl)Cl)cc1
not listed: [13] | [18] | [20]
inactive: all other assays above

CCOC(=O)Cc1ccc(-c2ccccc2)cc1
not listed: [15] | [17] | [18] | [19] | [20]
inactive: all other assays above

CO/N=C(\C(=O)N[C@@H]1C(=O)N2C(C(=O)O)=C(CSc3cnns3)CS[C@H]12)c1csc(N)n1
not listed: [15]
inactive: all other assays above

O=P(O)(O)C(O)(Cn1ccnc1)P(=O)(O)O
not listed: [13] | [20]
inactive: all other assays above

CO[C@H](C(=O)[C@@H](O)[C@@H](C)O)C1Cc2cc3cc(O[C@H]4C[C@@H](O[C@H]5C[C@@H](O)[C@H](O)[C@@H](C)O5)[C@@H](O)[C@@H](C)O4)c(C)c(O)c3c(O)c2C(=O)[C@H]1O[C@H]1C[C@@H](O[C@H]2C[C@@H](O[C@H]3C[C@](C)(O)[C@H](O)[C@@H](C)O3)[C@H](O)[C@@H](C)O2)[C@H](O)[C@@H](C)O1 (some centres not stated)
active: [1] 42.2 nM and 53.1 nM | [6] 27.8 µM
not listed: [9] | [18] | [20]
inactive: all other assays above

CC[C@H]1OC(=O)C[C@@H](O)[C@H](C)[C@@H](O[C@@H]2O[C@H](C)[C@@H](O[C@H]3C[C@@](C)(O)[C@@H](O)[C@H](C)O3)[C@H](N(C)C)[C@H]2O)[C@@H](CC=O)C[C@@H](C)C(=O)/C=C/C(C)=C/[C@@H]1CO[C@@H]1O[C@H](C)[C@@H](O)[C@@H](OC)[C@H]1OC
not listed: [18] | [19] | [20]
inactive: all other assays above

CCCCCCCCCCCC[n+]1ccc2ccccc2c1
active: [1] 26.6 µM | [3] 29.8 µM | [4] 7.5 µM | [6] 2.98 µM
not listed: [17] | [18] | [19] | [20]
inactive: all other assays above

C=CC[N@@+]12CC[C@@]34c5ccccc5N5/C=C6/[C@H]7C[C@H]8[C@@]9(CC[N@@+]8(CC=C)C/C7=C/CO)c7ccccc7N(/C=C(/[C@@H](C[C@@H]31)/C(=C\CO)C2)[C@H]54)[C@@H]69
not listed: [19]
inactive: all other assays above

CCN1CCCC1CNC(=O)c1cc(S(=O)(=O)CC)ccc1OC (configuration not stated)
not listed: [15] | [19]
inactive: all other assays above

O=C(O)[C@H]1CN(C/C=C/P(=O)(O)O)CCN1
not listed: [13]
inactive: all other assays above

Nc1nc(NC2CC2)c2ncn([C@@H]3C=C[C@@H](CO)C3)c2n1
active: [2] 13.3 µM
not listed: [19]
inactive: all other assays above
